BaF3 parental = counter-screen for JAK2V617F inhibitors: parental Ba/F3 viability inhibitors; AID 1486; actives 1.1% (n = 220,000); CellTiter-Glo ATP luminescence; inhibition, % at 5.6 µM;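 active means inhibition above a per-campaign cutoff, the mean inhibition of all tested compounds plus 3 SD, cut at about 27% in these data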;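 further: 0% = DMSO wells and 100% = JAK Inhibitor I control wells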
Ba/F3 V617F tox = loss of viability in JAK2V617F-driven Ba/F3 cells | actives 1.1% (n = 220,000) | AID 1446 | Ba/F3 EpoR-JAK2V617F viability, ATP luminescence | inhibition, % at 5.6 µM;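 active means inhibition above the campaign mean plus 3 SD over all tested compounds, cut at about 24% in these data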;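 further: cytokine-independent growth of Ba/F3 cells driven by EpoR plus mutant JAK2; 0% = DMSO-treated cells and 100% = JAK inhibitor I control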
KLF5 inh = inhibitors of KLF5 expression; AID 1700; actives 0.23% (n = 290,000); DLD-1 KLF5 promoter-luciferase reporter, luminescence; inhibition, % at 5 µM;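 active means inhibition above a per-plate limit of that plate's mean compound inhibition plus 3 SD, cut at about 60% in these data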;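 further: 0% = DMSO wells and 100% = LY294002 at 200 µM; higher means less KLF5 promoter-driven luciferase light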
IEC-6 tox = counter-screen for KLF5 inhibitors: cytotoxicity in IEC-6 cells; IEC-6 cytotoxicity, luminescence viability; inhibition, % at 5 µM; actives 0.78% (n = 290,000); AID 1825; in the data active means inhibition above about 22%;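 further: 0% = plate median of test compound wells and 100% = cytotoxic reference compound wells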
APP transl inh = APP translation inhibition; SH-SY5Y APP 5'UTR-luciferase reporter, luminescence; inhibition, % at 2 µM; actives 0.82% (n = 190,000); AID 1285;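 active means inhibition above a set limit, derived from the sample mean plus 3 SD, cut at about 45% in these data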
aSyn 5UTR inh = MLPCN primary screen, SNCA 5' untranslated region; alpha-synuclein 5'UTR reporter, inhibitor activity; actives 0.82% (n = 300,000); inhibition, % (tested at 7.5 µM); in the data active means inhibition above about 60%;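 further: H4 neuroglioblastoma cells stably carrying SNCA 5'UTR luciferase fusion; 0% = DMSO wells and 100% = positive control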
* = called active by the depositor; nt = not tested or not shown. The list is not random: actives were taken first. Their share in the collection is about 2.2%.

SMILES | BaF3 parental | Ba/F3 V617F tox | KLF5 inh | IEC-6 tox | APP transl inh | aSyn 5UTR inh
CN(C)S(=O)(=O)c1ccc(NC(=O)COC(=O)CC2CC3CCC2C3)cc1 (configuration not stated) | 9 | 2 | -9 | 0 | -7 | -3
COc1ccc(C2=NN(C(=O)COc3ncnc4ccccc34)C(c3ccco3)C2)cc1 (configuration not stated) | 1 | -2 | -2 | -3 | 21 | 64*
COc1ccc(CN(CC(=O)NCc2ccc(F)cc2)C(=O)c2csnn2)cc1 | nt | nt | 4 | 2 | nt | 7
CC1CN(S(=O)(=O)c2ccc(C(=O)NCCCn3ccnc3)cc2)CC(C)O1 (configuration not stated) | 0 | -2 | -23 | -4 | 18 | 105*
Cc1cnc(NC(=O)COc2ccccc2Cl)s1 | 4 | 0 | -29 | 5 | -100 | 82*
CC(C)(C)c1cc(C(c2cccnc2)N2CCN(CCO)CC2)cc(C(C)(C)C)c1O (configuration not stated) | 3 | -2 | 0 | -3 | 59* | -8
CC(NC(=O)c1ccccc1)c1nnc(SCC(=O)NC2=NCCS2)n1C (configuration not stated) | nt | nt | -14 | 3 | nt | -7
O=C(Nc1nc(-c2ccccn2)cs1)c1cc(Cl)ccc1[N+](=O)[O-] | 61* | 72* | 64* | 83* | 76* | 116*
Cc1csc(NC(=O)C2COc3ccccc3O2)n1 (configuration not stated) | -1 | -3 | -80 | 2 | -149 | 62*
Cn1c(Oc2ccc(Cl)c3cccnc23)nc2c1c(=O)n(Cc1ccccc1Cl)c(=O)n2C | 94* | -2 | -11 | 0 | -6 | nt
CC[n+]1c(C)n(-c2ccccc2)c2ccc(C(=O)OC)cc21 | 55* | 36* | -5 | -3 | -11 | -2
O=C(Nc1ccc(Oc2cccc(C(F)(F)F)c2)nc1)c1ccco1 | -2 | 0 | -30 | 8 | nt | 39
CN1CCN(C(c2ccc(C(F)(F)F)cc2)c2ccc3cccnc3c2O)CC1 (configuration not stated) | nt | nt | 48 | 2 | nt | 46
CCOC(=O)c1ccc(NC(=O)CCS(=O)(=O)Cc2ccccc2)cc1 | nt | nt | -27 | -6 | nt | -9
CNC(=S)N/N=C/c1c(C)c(C(=O)c2ccc(F)cc2)n2ccccc12 | nt | nt | -2 | 12 | nt | 23
CCc1ccc2nc(SCC(=O)N3CC(=O)Nc4ccccc43)c(C#N)cc2c1 | 6 | 4 | -38 | -5 | 94* | -1
CN1CCN(c2ccc(NC(=O)c3ccc4ccccc4c3)cc2)CC1 | nt | nt | -87 | -3 | nt | 85*
Cc1ccc(CSc2nc3ccccc3cc2C=O)cc1 | 3 | 2 | 7 | -2 | 94* | 93*
O=C(N/N=C/c1ccc(Br)s1)c1ccc([N+](=O)[O-])cc1 | 0 | -3 | -32 | 1 | 36 | 84*
CC(=O)NC1=NN(C(C)=O)C(C)(c2ccc3ccccc3c2)S1 (configuration not stated) | 9 | 0 | -26 | 6 | 12 | -5
O=C(CSc1ccc2nnc(-c3ccccn3)n2n1)N1CCOCC1 | 4 | -4 | -16 | -4 | 59* | 1
Cc1ccc(C)c(NC(=S)NC(NC(=O)N(C)C)C(Cl)(Cl)Cl)c1 (configuration not stated) | -2 | -5 | 16 | 2 | -8 | -3
CN(C)CCNC(=O)C12CC3(C)CC(C)(CC(C)(C3)C1)C2 | 59* | 0 | -50 | 2 | -4 | -9
O=C(CN1C(=O)C2CC=CCC2C1=O)OCCN1C(=O)c2ccccc2C1=O (configuration not stated) | -2 | -5 | -7 | 0 | 10 | 16
Cc1ccc2c(CC(=O)NC3CCS(=O)(=O)C3)coc2c1C (configuration not stated) | nt | nt | -41 | -4 | nt | 19
SMILES | BaF3 parental | Ba/F3 V617F tox | KLF5 inh | IEC-6 tox | APP transl inh | aSyn 5UTR inh
CC[n+]1c(/C=C2\C=C(C)CC(C)C2)sc2ccccc21 (configuration not stated) | 63* | 63* | -19 | -1 | 5 | -11
O=C(Nc1ccc(NC(=O)c2ccco2)c(Cl)c1)c1ccccc1 | 4 | -4 | -71 | -4 | -45 | -99
CCOCC(O)CNc1ccccc1 (configuration not stated) | 8 | 0 | -8 | 1 | 1 | 2
Cc1ccc(Nc2cc(C)nn2-c2nc(C)cc(C)n2)cc1 | 6 | 3 | 24 | 30* | 6 | 30
CCCc1n(CC(O)COCc2ccccc2)c2ccccc2[n+]1C (configuration not stated) | 34* | 18 | 9 | -5 | 5 | 11
COc1ccc(C2=Nn3c(nnc3-c3ccco3)SC2)cc1OC | 0 | 13 | -39 | 7 | -4 | 79*
Oc1ccccc1/C=N/Nc1ncc(Br)cn1 | 5 | 3 | -77 | -5 | 57* | 5
CC(C)(C)C1CCc2c(sc(NC(=O)CSc3ncn[nH]3)c2C#N)C1 (configuration not stated) | 2 | -5 | -20 | -1 | 14 | 3
CCCCCCCNC1=CC(=O)CC(c2ccccc2)C1 (configuration not stated) | 36* | 28* | -8 | -1 | -11 | -37
CCCCNC(=O)Nc1ccc(C2SCCS2)cc1 | 1 | 3 | -12 | 7 | nt | -91
COc1ccc(C(=O)Nc2ccc3[nH]c(-c4cccc(OC)c4)cc(=O)c3c2)cc1 | 5 | 0 | 5 | 4 | 91* | -5
CC(Oc1ccc2c(=O)c(-c3ccc(Cl)cc3)c(C(F)(F)F)oc2c1)C(=O)O (configuration not stated) | 1 | -2 | -25 | -2 | nt | 6
COc1ccc(Br)cc1C(=O)Nc1ccccc1-c1ccccc1 | 7 | 1 | -17 | 5 | -2 | -27
Cc1ccccc1Cn1nnc(C(=O)Nc2cccc(C)c2C)c1N | 32* | 26* | 7 | 7 | 13 | 25
Cc1c(Br)c([N+](=O)[O-])nn1CC(=O)Nc1cccc2nonc12 | 1 | -2 | -30 | 0 | -41 | 12
C=CCn1c(O)c(N=NC(=S)Nc2cccc(OC)c2)c2ccccc21 | 2 | -4 | -8 | 8 | 35 | 50
Cc1cccc(/C=C2\CCC(=C3SCCCS3)C2=O)c1 | 2 | -3 | -124 | 0 | -172 | 85*
CN1CCN(C2Cc3ccccc3Sc3cc(C(F)(F)F)ccc32)CC1 (configuration not stated) | nt | nt | nt | nt | nt | 28
C#CCn1cc[n+](CC(=O)N(C)C)c1 | 3 | -4 | -31 | 2 | -5 | 0
Cc1ccc(NC2=C/C(=N\S(=O)(=O)c3cccs3)c3ccccc3C2=O)c(C)c1 | 33* | 56* | -81 | 8 | -105 | 118*
CCC(=O)Nc1cc(-c2nn(C)c(=O)c3ccccc23)ccc1N1CCOCC1 | 2 | -4 | 11 | 4 | -7 | 12
CC(C)OC(=O)c1ccccc1C(=O)c1ccc(N)c([N+](=O)[O-])c1 | 3 | -3 | 0 | -2 | 7 | 4
CN1CCN(c2ccc(NC(=O)N3CCc4ccccc43)cc2)CC1 | nt | nt | 38 | -5 | nt | 70*
CCCCCN(C(=O)CCC(=O)OCC(=O)c1ccc(F)c(F)c1)c1c(N)n(CCCC)c(=O)[nH]c1=O | nt | nt | nt | nt | nt | -3

Source: PubChem BioAssay (several laboratories)
